Source: PubChem BioAssay (National Center for Advancing Translational Sciences (NCATS))
RORgamma inh: inhibitors of mouse ROR gamma transcriptional activity. P51450. Drosophila S2 Gal4-RORgamma UAS-luciferase reporter, 20 h. Potency, µM (top dose mostly 53.6 µM), usual class: inhibitors. 5.4% of 310,000 active. AID 2551; note: nearly all actives have a fitted effect of over 60% in size
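Using a luciferase readout, inhibitors were identified by reduced reporter activity in Drosophila cells coexpressing a copper-inducible Gal4–ROR gamma fusion and UAS-driven Photinus luciferase, incubated 20 hr after 700 uM copper sulfate.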
Sfp inh: inhibitors of Bacillus subtilis Sfp phosphopantetheinyl transferase; AID 1490; Potency, µM, usual class: inhibitors; 3.5% of 310,000 active; Biochemical Sfp PPTase activity, qHTS;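 note: the enzyme is Sfp with the accession as filed and its product quenches rhodamine fluorescence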
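With Hepes-Na pH 7.6 buffer containing 10 mM MgCl2, Sfp (15 nM) modified BHQ-2-YbbR (12.5 uM) using rhodamine-CoA (5 uM). Two reads 30 minutes apart at 525/598 nm yielded each well's rate.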
VP16 counter: counter-screen for ROR gamma inhibitors: Gal4-VP16 reporter | Drosophila S2 Gal4-VP16 UAS-luciferase, luminescence, 20 h | AID 2546 | 3.5% of 310,000 active | Potency, µM (series often up to 53.6 µM), hits mostly inhibitors;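 note: Gal4-VP16 expression switched on by copper sulfate through the metallothionein promoter; nearly all actives have a fitted effect of over 50% in size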
PLK1 PBD block: blocks phosphopeptide binding to human PLK1 polo-box domain; P53350; Plk1 PBD binding of FITC phosphopeptide, fluorescence polarization; Potency, µM, hits mostly inhibitors; 2.8% of 360,000 active; note: series mostly up to about 57 µM; nearly all actives have a fitted effect of over 65% in size
ALDH1A1 block: blocks purified human ALDH1A1 activity; Purified ALDH1A1, NADH fluorescence, propionaldehyde substrate; Potency, µM (doses to about 75.3 µM), hits mostly inhibitors; 7.3% of 220,000 active; P00352; active = well fitted inhibition curve with a large enough effect, not every such curve was filed as active; inconclusive = small, poorly fitted or top-dose-only effect, or another doubt; inactive = no such curve, though single readings can be large or run the other way
Target sequence (P00352 whole entry, looked up): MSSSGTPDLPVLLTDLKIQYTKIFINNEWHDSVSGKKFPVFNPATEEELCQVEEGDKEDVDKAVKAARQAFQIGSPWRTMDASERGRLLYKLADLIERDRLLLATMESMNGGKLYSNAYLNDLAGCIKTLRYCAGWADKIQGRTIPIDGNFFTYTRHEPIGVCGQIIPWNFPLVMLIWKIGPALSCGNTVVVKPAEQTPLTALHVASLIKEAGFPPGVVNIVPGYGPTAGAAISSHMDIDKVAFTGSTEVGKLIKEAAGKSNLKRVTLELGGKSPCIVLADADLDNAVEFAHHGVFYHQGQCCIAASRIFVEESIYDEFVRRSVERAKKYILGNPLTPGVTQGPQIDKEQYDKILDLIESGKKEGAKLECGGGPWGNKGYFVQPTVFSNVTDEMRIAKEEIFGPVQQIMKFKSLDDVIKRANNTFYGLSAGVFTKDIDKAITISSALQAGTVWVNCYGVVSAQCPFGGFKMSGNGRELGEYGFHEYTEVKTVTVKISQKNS
Numbers stand for hits; [ ] = another dose, or the depositor's remark. Only some compounds are listed: those with a hit (about 12% of all), similar ones and a draw of the others. Unless noted, calls come from the whole dose curve; as a rule, active = well fitted curve in the direction sought with a large enough effect; inconclusive = small, poorly fitted or top-dose-only effect, or another doubt; inactive = no such curve, though single readings can be large; an effect the other way counts as inactive or inconclusive.

Results for CCC(C)(C)c1ccc(Oc2ccc(N)cc2)cc1 ?
RORgamma inh: inactive; Sfp inh: inactive; VP16 counter: 7.9µM; PLK1 PBD block: inactive; ALDH1A1 block: inactive

How did Cc1cc(Br)c(NC(=O)CN2CCCC2)c(Br)c1 do in these assays?
RORgamma inh: inactive; Sfp inh: inactive; VP16 counter: inactive; PLK1 PBD block: inactive

What do the screens show for `CCn1c(C)nc2cc(C(=O)NNC(=S)Nc3ccccc3OC)ccc21`?
RORgamma inh: 13µM; Sfp inh: inactive; VP16 counter: inactive; PLK1 PBD block: inactive; ALDH1A1 block: inconclusive

What do the screens show for `CC(C)SCc1cc(N2CCCC2)nc(-c2ccccc2)n1`?
RORgamma inh: 13µM; Sfp inh: inactive; VP16 counter: inactive; PLK1 PBD block: inactive; ALDH1A1 block: inconclusive

How did Cn1nc(SCc2ccccc2)c(=O)[nH]c1=O do in these assays?
PLK1 PBD block: inactive

How did FC(F)(F)c1cccc(-c2nnc3ccc(C(F)(F)F)cn23)c1 do in these assays?
RORgamma inh: 10µM; Sfp inh: inactive; VP16 counter: inactive; PLK1 PBD block: inactive; ALDH1A1 block: inactive

How did CCOC(=O)C1=C[C@@H](C(C)(C)C)N(S(=O)(=O)c2ccc(C)cc2)[C@H]1c1ccc(Cl)c(Cl)c1 do in these assays?
PLK1 PBD block: inactive

How did O=C(c1cnccn1)N1CCC2(CCCN(c3ccncc3)C2)CC1 do in these assays?
RORgamma inh: inactive; Sfp inh: inactive; VP16 counter: inactive; ALDH1A1 block: inactive

Results for Cc1ccccc1NN=Nc1nc2c([nH]1)c(=O)n(C)c(=O)n2C ?
RORgamma inh: inactive; Sfp inh: inactive; VP16 counter: inconclusive; PLK1 PBD block: inconclusive; ALDH1A1 block: inconclusive

Results for C/C=C\C=C\C(=O)N1CC2(CC(c3cccc(NC(=O)CC(c4ccccc4)c4ccccc4)c3)=NO2)C[C@H]1C(N)=O (stereo not given in full) ?
RORgamma inh: inactive; Sfp inh: 45µM; VP16 counter: inactive; PLK1 PBD block: 34µM

Results for CCc1nc(C)ccc1OCC(=O)N1CCc2c([nH]c3ccccc23)C1c1ccccn1 (stereo not given) ?
RORgamma inh: inactive; Sfp inh: inactive; VP16 counter: inactive; PLK1 PBD block: inactive; ALDH1A1 block: inactive

Results for COc1ccc(-c2cc(=O)[nH]c(=S)[nH]2)cc1 ?
RORgamma inh: inactive; Sfp inh: inconclusive; VP16 counter: inactive; PLK1 PBD block: inactive; ALDH1A1 block: inconclusive

What do the screens show for `CC(CC(=O)N1CCc2ccccc21)S(=O)(=O)c1ccc2c(c1)NC(=O)CO2` (stereo not given)?
RORgamma inh: inactive; Sfp inh: inactive; VP16 counter: inactive; PLK1 PBD block: 26.7µM

How did CC(=O)Nc1sc2c(c1C#N)CCC2 do in these assays?
RORgamma inh: inactive; Sfp inh: inactive; VP16 counter: inactive; PLK1 PBD block: inactive; ALDH1A1 block: inactive

Results for Cc1ccc(/C=C2\CC(C)CC3=C2NC(=S)NC3c2ccc(C)cc2)cc1 (stereo not given) ?
RORgamma inh: 3.2µM; Sfp inh: inconclusive; VP16 counter: inconclusive; PLK1 PBD block: inconclusive

What do the screens show for `Cc1ccc2occ(C(c3nnnn3C3CCCC3)N3CCN(C(=O)c4ccco4)CC3)c(=O)c2c1` (stereo not given)?
RORgamma inh: inactive; Sfp inh: inactive; VP16 counter: inactive; PLK1 PBD block: inactive; ALDH1A1 block: 1.12µM

What do the screens show for `COc1ccccc1C(=O)Nc1nnc(SCC(=O)NCc2ccco2)s1`?
RORgamma inh: inconclusive; Sfp inh: inactive; VP16 counter: inconclusive; PLK1 PBD block: inactive

What do the screens show for `CC(=O)Nc1ccc(NC(=O)COC(=O)c2c3c(nc4ccccc24)CCN(Cc2ccccc2)C3)cc1`?
RORgamma inh: inconclusive; Sfp inh: inactive; VP16 counter: inactive; PLK1 PBD block: inactive; ALDH1A1 block: 7.1µM
